Screens from PubChem BioAssay.
V-ATPase pHluor = regulators of yeast V-ATPase proton transport; response, % at 10 µM; hit rate 0.37% among 350,000; S. cerevisiae, pHLuorin cytosolic pH fluorescence; in the data active = response mostly above about 7.3%, no sharp cut-off; inactive = mostly below about 5.4%; note: actives read high
KLK7 zymogen act = proKLK7 (human) activation, primary screen | hit rate 0.9% among 370,000 | activation, % at 7 µM | purified proKLK7, EDANS-DABCYL substrate fluorescence; 100% is mature enzyme control, 0% vehicle | P49862;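 active = activation above the mean of all tested compounds plus 3 SD, computed per campaign excluding outliers beyond control limits, cut at about 13% in these data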
ADAM17 inh = ADAM17 inhibition, QFRET primary screen. AID 720648. hit rate 0.83% among 370,000. inhibition, % at 6.95 µM. P78536. recombinant ADAM17, EDANS/DABCYL FRET peptide cleavage;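 active = inhibition above the mean of compounds lying between control limits plus 3 SD, set per campaign, cut at about 8.5% in these data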
Target sequence (P78536 215-824 limits assumed): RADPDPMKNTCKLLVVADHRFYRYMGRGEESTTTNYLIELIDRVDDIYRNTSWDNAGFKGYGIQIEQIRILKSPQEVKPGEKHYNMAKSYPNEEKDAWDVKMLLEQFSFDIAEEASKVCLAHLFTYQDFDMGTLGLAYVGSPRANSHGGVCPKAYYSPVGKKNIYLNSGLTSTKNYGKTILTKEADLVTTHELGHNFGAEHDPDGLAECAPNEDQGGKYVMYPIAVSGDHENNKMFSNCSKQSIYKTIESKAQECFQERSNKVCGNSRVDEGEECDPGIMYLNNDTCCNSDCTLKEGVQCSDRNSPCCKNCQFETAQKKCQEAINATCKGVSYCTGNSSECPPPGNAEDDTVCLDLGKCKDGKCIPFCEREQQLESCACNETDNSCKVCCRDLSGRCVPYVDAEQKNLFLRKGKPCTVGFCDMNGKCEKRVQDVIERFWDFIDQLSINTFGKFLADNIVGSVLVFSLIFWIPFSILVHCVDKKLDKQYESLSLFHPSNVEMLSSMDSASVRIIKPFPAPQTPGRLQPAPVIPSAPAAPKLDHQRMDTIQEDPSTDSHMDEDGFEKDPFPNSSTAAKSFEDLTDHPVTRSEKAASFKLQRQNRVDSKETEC
ADAM10 inh = ADAM10 inhibition, QFRET primary screen; O14672; recombinant ADAM10, EDANS/DABCYL FRET peptide cleavage, 3 h; inhibition, % at 7 µM; hit rate 0.62% among 370,000;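 active = inhibition above a per-campaign cutoff equal to the mean of compounds falling between control-based bounds plus 3 SD, cut at about 20% in these data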
ADAM10 confirm = human ADAM10 inhibition, confirmation | AID 743208 | ADAM10 QFRET peptide cleavage, EDANS fluorescence | shares compounds with ADAM10 inh | inhibition, % at 6.95 µM | hit rate 1% among 2,100;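 active = inhibition above about 20% chosen separately for each screening run, limit read from the data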
ADAM17 ctr = counter-screen for ADAM10 exosite inhibitors: inhibitors of human ADAM17 | hit rate 0.5% among 2,100 | shares compounds with ADAM10 inh | AID 743214 | inhibition, % at 6.95 µM | ADAM17 QFRET peptide cleavage, EDANS fluorescence;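 active = mean triplicate inhibition above the solvent-only control wells' mean plus 3 SD, cut at about 12% in these data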
ADAM10 ctr = ADAM10 inhibition, counter-screen for ADAM17 exosite hits; shares compounds with ADAM17 inh; recombinant ADAM10, EDANS/DABCYL FRET peptide cleavage, 3 h; inhibition, % at 6.95 µM; hit rate 47% among 2,900; AID 743256;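 active = mean inhibition over the triplicate runs exceeds the activity threshold set in the earlier primary screen, cut at about 20% in these data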
ADAM17 confirm = confirmation of inhibitors of human ADAM17. shares compounds with ADAM17 inh. recombinant ADAM17, EDANS/DABCYL QFRET peptide cleavage. inhibition, % at 6.95 µM. hit rate 65% among 2,900. AID 743257;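 active = mean inhibition across replicates above the hit cutoff set in the primary screen, cut at about 8.5% in these data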
Numbers stand for hits. Most compounds without a hit are left out; they make up all but 2.3% or so of the library.

How did O=C(CSc1ccc(Cl)cc1Cl)N1CCC(c2nc3ccccc3s2)CC1 do in these assays?
V-ATPase pHluor: inactive; KLK7 zymogen act: inactive; ADAM17 inh: 11.6; ADAM10 inh: 21.4; ADAM10 confirm: inactive; ADAM17 ctr: inactive; ADAM10 ctr: inactive; ADAM17 confirm: 13.4

How did COc1ccccc1NS(=O)(=O)c1cc(NC(=O)c2ccc(Cl)nc2)ccc1Cl do in these assays?
V-ATPase pHluor: inactive; KLK7 zymogen act: inactive; ADAM17 inh: inactive; ADAM10 inh: inactive

How did O=S1(=O)c2ccc(Br)cc2OC[C@H](c2ccccc2)N1Cc1ccccc1 do in these assays?
KLK7 zymogen act: inactive; ADAM17 inh: inactive; ADAM10 inh: inactive

Results for Cc1ccc(C)c(Cn2nnc3c(=O)[nH]c(C4CCN(S(=O)(=O)c5ccc(S(=O)(=O)NC6CC6)cc5)CC4)nc32)c1 ?
V-ATPase pHluor: inactive; KLK7 zymogen act: inactive; ADAM17 inh: 11.3; ADAM10 inh: 24.6; ADAM10 confirm: inactive; ADAM17 ctr: inactive; ADAM10 ctr: 38.5; ADAM17 confirm: 20.6

What do the screens show for `Cc1ccc(S(=O)(=O)N(CCCO)CC(O)CON=C2c3ccccc3-c3ccccc32)cc1` (stereo not given)?
V-ATPase pHluor: inactive; KLK7 zymogen act: inactive; ADAM17 inh: 18.8; ADAM10 inh: 34.6; ADAM10 confirm: inactive; ADAM17 ctr: inactive; ADAM10 ctr: inactive; ADAM17 confirm: 12.0

What do the screens show for `C[C@H](NC(=O)c1nc[nH]c1C(=O)N[C@@H](Cc1ccccc1)C(=O)OC(C)(C)C)C(=O)OC(C)(C)C`?
V-ATPase pHluor: inactive; KLK7 zymogen act: inactive; ADAM17 inh: 10.0; ADAM10 inh: 22; ADAM10 confirm: inactive; ADAM17 ctr: inactive; ADAM10 ctr: 50; ADAM17 confirm: 24

Results for C=CCc1cccc(CNc2nc3ccccc3n2C)c1O ?
V-ATPase pHluor: inactive; KLK7 zymogen act: inactive; ADAM17 inh: 10.9; ADAM10 inh: 20.1; ADAM10 confirm: inactive; ADAM17 ctr: inactive; ADAM10 ctr: 32.2; ADAM17 confirm: 16.9

Results for C#CCN1C(=O)[C@]2(NCCc3c2[nH]c2ccc(OC)cc32)c2ccccc21 ?
KLK7 zymogen act: inactive; ADAM17 inh: inactive; ADAM10 inh: inactive

What do the screens show for `O=C(COC(=O)c1ccc(Cl)c(S(=O)(=O)N2CCCCCC2)c1)Nc1ccccc1`?
V-ATPase pHluor: inactive; KLK7 zymogen act: inactive; ADAM17 inh: 10.1; ADAM10 inh: 20.0; ADAM10 confirm: inactive; ADAM17 ctr: inactive; ADAM10 ctr: 48.7; ADAM17 confirm: 27.0

How did C[C@@H](NC(=O)c1ccc(C#Cc2cccc(F)c2)cn1)C(C)(C)O do in these assays?
KLK7 zymogen act: inactive; ADAM17 inh: inactive; ADAM10 inh: inactive

Results for CC[C@@H](CCCc1ccccc1OC)CCS(=O)(=O)C(C)(C)C ?
KLK7 zymogen act: inactive; ADAM17 inh: inactive; ADAM10 inh: inactive

Results for CC(C)(C)OC(=O)N1CCC(NC(=O)c2nc[nH]c2C(=O)NCC(=O)OCc2ccccc2)CC1 ?
V-ATPase pHluor: inactive; KLK7 zymogen act: inactive; ADAM17 inh: 8.7; ADAM10 inh: 23; ADAM10 confirm: inactive; ADAM17 ctr: inactive; ADAM10 ctr: inactive; ADAM17 confirm: inactive

How did CC(=O)NNC(=S)NC(=O)c1ccc(C)cc1 do in these assays?
V-ATPase pHluor: inactive; KLK7 zymogen act: inactive; ADAM17 inh: inactive; ADAM10 inh: inactive

What do the screens show for `CC(=O)c1sc(=S)n(-c2ccccc2)c1C`?
V-ATPase pHluor: inactive; KLK7 zymogen act: inactive; ADAM17 inh: inactive; ADAM10 inh: inactive

What do the screens show for `CC(C)C[C@H](NC(=O)c1[nH]cnc1C(=O)N[C@H](C)c1ccccc1)C(=O)OCc1ccccc1`?
V-ATPase pHluor: inactive; KLK7 zymogen act: inactive; ADAM17 inh: 13; ADAM10 inh: 27; ADAM10 confirm: inactive; ADAM17 ctr: inactive; ADAM10 ctr: 46; ADAM17 confirm: 21

How did CC(O)(c1ccccc1)c1nc(-c2cc3ccccc3o2)cs1 (stereo not given) do in these assays?
KLK7 zymogen act: inactive; ADAM17 inh: 8.7; ADAM10 inh: 26; ADAM10 confirm: inactive; ADAM17 ctr: inactive; ADAM10 ctr: 30; ADAM17 confirm: 15

How did NCCC(=O)Nc1ccc(Cl)cc1C(=O)c1ccc[nH]1 do in these assays?
ADAM17 inh: inactive; ADAM10 inh: inactive

What do the screens show for `CCOc1ccccc1NC(=O)c1cc2c(C)nn(-c3ccccc3)c2s1`?
KLK7 zymogen act: inactive; ADAM17 inh: inactive; ADAM10 inh: inactive

What do the screens show for `COc1cc(/C=C2/SC(=S)N(Cc3ccccc3)C2=O)ccc1O`?
V-ATPase pHluor: inactive; KLK7 zymogen act: inactive; ADAM17 inh: 12.4; ADAM10 inh: 22.7; ADAM10 confirm: inactive; ADAM17 ctr: inactive; ADAM10 ctr: 38.3; ADAM17 confirm: 22.0

Results for COc1cc2c(c(OC3OC(CO)C(O)C(O)C3O)c1)C(=O)CC(c1ccc(O)cc1)O2 (stereo not given) ?
KLK7 zymogen act: inactive; ADAM17 inh: inactive; ADAM10 inh: inactive

Results for COC(=O)C1CCCN(C(=O)C2CCN(S(=O)(=O)c3cccs3)CC2)C1 (stereo not given) ?
KLK7 zymogen act: inactive; ADAM17 inh: inactive; ADAM10 inh: inactive

What do the screens show for `Cc1ccc(C(=O)NNC(=S)NC(=O)c2ccc(Cl)cc2)cc1`?
V-ATPase pHluor: inactive; KLK7 zymogen act: inactive; ADAM17 inh: 12; ADAM10 inh: 20; ADAM10 confirm: inactive; ADAM17 ctr: inactive; ADAM10 ctr: inactive; ADAM17 confirm: inactive

How did Cc1cc(=O)oc2cc(OC(C)C(=O)O)c(Cl)cc12 (stereo not given) do in these assays?
V-ATPase pHluor: inactive; KLK7 zymogen act: inactive; ADAM17 inh: inactive; ADAM10 inh: inactive

How did c1cc2c(cc1C1CCCCC1)c1c3n2CCN=C3CCC1 do in these assays?
V-ATPase pHluor: inactive; KLK7 zymogen act: inactive; ADAM17 inh: inactive; ADAM10 inh: inactive

What do the screens show for `COC(=O)c1ccc(CN(c2ccc(C(=O)O)c(O)c2)S(=O)(=O)c2ccc(Cl)c([N+](=O)[O-])c2)cc1`?
V-ATPase pHluor: inactive; KLK7 zymogen act: inactive; ADAM17 inh: 11; ADAM10 inh: 23; ADAM10 confirm: inactive; ADAM17 ctr: inactive; ADAM10 ctr: 39; ADAM17 confirm: 23
